Source: PubChem BioAssay
NPC1 promoter act = qHTS Assay for NPC1 Promoter Activators | AID 485313, 2010 | Huh7 NPC1 promoter luciferase reporter, 24 h | actives 2.4% (n = 320,000) | Potency, µM (doses to about 9.22 µM), actives largely listed as activators; also: nearly all actives have a fitted effect of over 60% in size
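Stable NPC1-promoter luciferase Huh7 line; cpd (DMSO) 24 h, 37 °C, 5% CO2; Amplite luciferase reagent 10 min RT; luminescence readout. qHTS format.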
Rab9 prom act = qHTS Assay for Rab9 Promoter Activators | actives 2.8% (n = 320,000) | Potency, µM (titrated, usually from 9.22 µM), actives largely listed as activators | Huh7 Rab9 promoter-luciferase reporter, luminescence, 24 h; also: nearly all actives have a fitted effect of over 60% in size
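Luciferase signal after 10 min detection reagent at ambient indicates Rab9 promoter upregulation; stably transfected Huh7 cells were treated 24 h with compound in DMSO at 37 °C, 5% CO2.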
SMN2 splice enh = qHTS Assay for Enhancers of SMN2 Splice Variant Expression | Potency, µM (doses to about 46.1 µM), hits mostly activators | actives 2.8% (n = 210,000) | HEK293 SMN2-luciferase splicing reporter, luminescence, 30-36 h; also: nearly all actives have a fitted effect of over 55% in size
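HEK293 cells carry an SMN2 minigene-luciferase reporter in which exon 7 inclusion puts luciferase in frame. Cells were seeded at 2000 cells/well, attached for 10-12 hours, then exposed to compounds for 30-36 hours at 37C before ONE-Glo luminescence.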
ELG1 genotoxic = qHTS screen for small molecules that induce genotoxicity in human embryonic kidney (HEK293T) cells expressing luciferase-tagged ELG1 | HEK293T ELG1-luciferase reporter, luminescence, 16 h | Potency, µM (doses to about 46 µM), usual class: activators | actives 1.3% (n = 330,000) | AID 504466, 2011; also: nearly all actives have a fitted effect of over 60% in size
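ELG1-luciferase HEK293T cells, 2,000/well; compound pinned in; 16 hr, 37 °C, 5% CO2; ONE-Glo, 30 min RT; luminescence on CCD imager.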
FLuc counter = qHTS profiling assay for firefly luciferase inhibitor/activator using purifed enzyme and Km concentrations of substrates (counterscreen for miR-21 project); Potency, µM (top dose mostly 57.5 µM), most hits filed as inhibitors; actives 6.9% (n = 360,000); purified FLuc, Km substrates, luminescence inhibition; Luciferin 4-monooxygenase (Photinus pyralis), P08659; also: nearly all actives have a fitted effect of over 55% in size
Target sequence (P08659 whole entry, looked up): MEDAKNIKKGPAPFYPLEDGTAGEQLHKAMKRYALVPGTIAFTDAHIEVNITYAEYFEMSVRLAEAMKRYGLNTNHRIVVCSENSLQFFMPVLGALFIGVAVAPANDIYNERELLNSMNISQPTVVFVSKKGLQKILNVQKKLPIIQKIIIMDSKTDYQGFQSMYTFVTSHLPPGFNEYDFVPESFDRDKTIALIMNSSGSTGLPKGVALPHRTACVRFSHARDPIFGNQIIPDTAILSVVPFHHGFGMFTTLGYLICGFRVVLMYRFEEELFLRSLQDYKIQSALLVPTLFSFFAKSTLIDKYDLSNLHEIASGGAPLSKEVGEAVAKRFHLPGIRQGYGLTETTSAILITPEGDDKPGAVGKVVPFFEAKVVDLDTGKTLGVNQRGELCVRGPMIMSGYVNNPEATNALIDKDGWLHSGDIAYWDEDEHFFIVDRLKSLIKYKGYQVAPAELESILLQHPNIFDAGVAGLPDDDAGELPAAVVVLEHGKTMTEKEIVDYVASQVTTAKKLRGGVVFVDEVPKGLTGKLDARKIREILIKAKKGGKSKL
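Purified P. pyralis luciferase, 10 nM final, with Km-level 10 uM D-luciferin and 10 uM ATP in 50 mM Tris acetate pH 7.5, 10 mM Mg acetate, 0.01% Tween-20, 0.05% BSA; 6-point qHTS titration about 60 µM downward; luminescence read.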
Numbers stand for hits; . = inactive; ? = inconclusive; / = no result shown; [ ] = another dose, or the depositor's remark. An excerpt weighted towards active compounds, which were near 7.4% of everything screened. Calls follow the shape of the dose curve; as a rule, active = well fitted curve in the direction sought with a large enough effect; inconclusive = small, poorly fitted or top-dose-only effect, or another doubt; inactive = no such curve, though single readings can be large; an effect the other way counts as inactive or inconclusive.

SMILES | NPC1 promoter act | Rab9 prom act | SMN2 splice enh | ELG1 genotoxic | FLuc counter
CCCCOc1ccc(C(=O)Nc2ccc(S(=O)(=O)Nc3onc(C)c3C)cc2)cc1 | . | . | / | . | 17µM
CCCOc1ccc(C(=O)CCC(=O)OCC(=O)N2CC(=O)Nc3ccccc32)cc1 | . | . | . | . | 16.9µM
Cc1ccc(CNC(=O)CSCc2nc(-c3ccc(Cl)cc3)oc2C)cc1 | / | / | . | / | .
COc1ccc(C(=O)Nc2ccc(N3CCN(C)CC3)cc2)cc1OC | ? | ? | / | ? | 16.9µM
CC1CCN(c2ccc(NC(=O)c3ccc(Br)o3)cc2)CC1 | 1µM | 1µM | / | 1.46µM | 1.9µM
CCO[C@@H]1OC(C(=O)N2CCOCC2)=C[C@H](c2ccc(C(F)(F)F)cc2)[C@H]1CCCO | . | . | / | . | .
O=C(Cn1c(=O)n(-c2ccc(Cl)cc2)c(=O)c2sc3ccccc3c21)NC1CCCC1 | / | / | . | / | .
O=C(NCc1cccnc1)c1cnc2n(c1=O)CCS2 | . | . | . | . | .
CCOc1ccc(OCC)c(-c2c(=O)n(OCc3ccc(C(C)(C)C)cc3)c3ccccc3[n+]2[O-])c1 | . | . | . | . | 8.5µM
CCOC(=O)C1CCN(C(=O)CCCOc2ccccc2)CC1 | ? | ? | . | ? | 9.53µM
CCN1/C(=C\C=C(C(C)=O)C(C)=O)Sc2ccccc21 | . | . | . | . | .
COc1ccc(-c2nc(C#N)c(NCCc3ccccc3)o2)cc1 | . | ? | ? | . | ?
Oc1cccc(Nc2cc(-c3ccccc3)ncn2)c1 | / | / | / | / | 17µM
CC(C)(C)c1ccc(/C=N/Nc2cccc(C(=O)O)c2)cc1 | 0.501µM | 1.12µM | 0.1µM | 0.146µM | 0.169µM
CCOc1ccccc1NC(=O)C(=O)NCCc1sc(-c2cccc(F)c2)nc1C | / | / | / | / | .
O=C(c1ccc2c(c1)CCCC2)N1CCN(c2nc3ccc(F)cc3s2)CC1 | / | / | / | / | .
COc1cccc2cc(C(=O)NCCc3c(C)[nH]c4ccc(Br)cc34)c(=O)oc12 | / | / | . | / | .
O=C(CSc1nnc2ccccn12)Nc1cccc(-c2nc3ccccc3s2)c1 | 3.5µM | ? | 14µM | ? | .
O=S(=O)(N/N=C/c1ccc2c(c1)OCCO2)c1ccccc1 | . | . | . | . | ?
COc1cc(-c2nc(-c3ccccn3)no2)cc(OC)c1OC | ? | . | . | ? | ?
O=C1/C(=C/c2ccco2)Cc2ccccc21 | . | . | . | ? | 13µM
Cc1cccc(-c2nc3c4ccccc4nc(N4CCN(c5cccc(Cl)c5)CC4)n3n2)c1 | / | / | . | / | .
Cc1ccc(Cl)c2sc(NC(=O)C3=COCCO3)nc12 | . | . | / | ? | 19µM
Cc1ccccc1Nc1c(-c2ccc(N3CCOCC3)cc2)nc2ccc(Br)cn12 | / | / | . | / | 3.4µM
CCCCCCCCN | / | / | . | / | /
SMILES | NPC1 promoter act | Rab9 prom act | SMN2 splice enh | ELG1 genotoxic | FLuc counter
Nc1ccccc1-c1nc2ccccc2c(=O)o1 | . | . | / | . | 11µM
CCCc1cc(C(=O)NNC(=S)Nc2cccc(C)c2)cs1 | ? | 2.5µM | 5.6µM | . | 11µM
COC(=O)c1ccsc1NC(=O)c1ccc2c(c1)OCCO2 | . | . | / | . | 19µM
COCc1cc(C)nc2sc(C(=O)Nc3ccccc3Br)c(N)c12 | . | . | / | . | 8.5µM
Clc1ccc(CSc2ncn(-c3ccccc3)n2)cc1 | . | . | . | . | .
CN(c1ccccc1)c1ccc(/C=N/N2CCOCC2)cc1 | 1.8µM | 1.3µM | 7.9µM | 18µM | 1.7µM
COc1ccc(-n2nc3cc(C)c(NC(=O)c4cccnc4)cc3n2)cc1 | ? | ? | . | ? | 1.1µM
NNC(=O)c1ccc(N2CCCCCC2)c([N+](=O)[O-])c1 | . | . | . | . | .
O=C(O)c1ccc(NC(=O)c2ccc3c(c2)C(=O)N(c2ccccc2)C3=O)cc1 | . | . | / | . | 15µM
O=C(CSCc1cccc(Cl)c1)N/N=C/c1ccc(OCC(=O)N2CCCCC2)cc1 | . | . | . | . | .
COc1ccc(-c2cccc(C(=O)Nc3ccc(C)cc3)c2)cc1 | . | . | . | . | .
O=C(Cc1ccccc1)NCc1ccc2c(c1)OCO2 | 2.8µM | ? | . | 15µM | 7.6µM
COc1cccc(NC(=O)CNC(=O)c2ccc(OC)c(OC)c2)c1 | . | . | . | . | .
O=C(NCCCn1ccnc1)c1cn(-c2ccccc2)nc1-c1ccccc1 | / | / | . | / | 12µM
C[C@]12CC[C@H](O)C[C@@H]1CC[C@@H]1[C@@H]2CC[C@@]2(C)[C@H]1CCC(=O)[C@]21CCCO1 | / | / | / | . | /
CN(C)c1cccc(C(=O)N/N=C/c2ccccc2F)c1 | 0.71µM | 0.35µM | 1.4µM | 1µM | 0.6µM
CC(=O)Nc1ccc2c(c1)ncn2C | . | . | . | . | .
N=C(N)SCC(=O)O | / | / | .[9.22 µM] | / | /
CCCCCn1c(NCc2ccccc2OC)nc2ccccc21 | / | / | . | / | .
Cc1ccc(NC(=O)c2ccco2)c(NC(=O)c2ccccc2)c1 | . | . | / | . | .
CCOc1ccc(C(=O)NCc2cccs2)cc1 | . | ? | . | . | .
CCSc1nnc2c(n1)[nH]c1c(C)cccc12 | . | 5.6µM | . | ? | 12µM
COc1cccc(-n2c(SCc3ccc(F)cc3)nc3c([nH]c4ccccc43)c2=O)c1 | / | / | / | / | .
Clc1ccc(-c2cn3ncsc3n2)cc1 | / | / | . | / | 12µM
O=C(CNC(=O)c1ccccc1F)NCc1ccccn1 | / | / | / | . | /
SMILES | NPC1 promoter act | Rab9 prom act | SMN2 splice enh | ELG1 genotoxic | FLuc counter
O=C(Nc1cccc(-c2cnc3ccccc3n2)c1)c1cccc(NC(=O)c2ccco2)c1 | . | . | ? | . | 11µM
CN(CC(=O)Nc1ccc(Cl)c(C(F)(F)F)c1)C(=O)c1cccc2cccnc12 | . | . | / | . | .
O=C(Cn1nnc(-c2ccc(N3CCOCC3)cc2)n1)N1CCOCC1 | ? | . | / | . | 11µM
O=C(c1ccco1)N1CCN(Cc2nnc(-c3cccc(Br)c3)o2)CC1 | . | . | / | . | .
CNC(=S)N/N=C/c1c2ccccc2c(Cl)c2ccccc12 | . | . | / | . | .
COc1ccccc1CNC(=O)COC(=O)c1cc(=O)[nH]c2ccccc12 | . | . | / | . | .
